Screening results as filed in PubChem BioAssay.
In the library only some 6.2% were active in any assay of this set; here they are far more common.
Marburg entry inh: inhibitors of Marburg virus binding or cell entry | Marburg virus pseudotyped entry inhibition, cell reporter | Potency, µM (titrated, usually from 37.8 µM), for inactives: at the highest dose activity change, negative = inhibition, actives largely listed as inhibitors | 1.8% of 300,000 active; calls by dose curve; tested in HEK293 cells; also: potency is read from the fitted curve at half-maximal effect
FMDV inh: blocks foot and mouth disease virus | 1.2% of 410,000 active | Potency, µM (doses to about 57.9 µM), for inactives: at the top dose activity change, negative = inhibition, hits mostly inhibitors | AID 1159524 | FMDV antiviral cell-based qHTS; calls by dose curve; tested in HEK293T cells; also: read-out not given here; potency is read from the fitted curve at half-maximal effect; nearly all actives have a fitted effect of over 45% in size
HCMV antiviral: inhibitors of human cytomegalovirus. HFF cells, HCMV-luciferase reporter, 72 h; active compounds read low. activity change, negative = inhibition, % at 57.5 µM. 4.5% of 410,000 active. AID 1259415; in the data active = activity change below about -60%; inconclusive = no clear call, values can overlap the other calls; inactive = above about -39%
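Luciferase read-out from HCMV-luciferase-infected HFFs (MOI 1 PFU/cell) 72 h post infection at 37C; compounds added after 16 h cell attachment; activity normalized between buffer-only basal and Salinomycin (10uM) inhibitor controls.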
Lassa entry inh: Lassa virus entry inhibition; Lassa virus pseudotype entry inhibition, cell reporter; AID 540256; 1.2% of 300,000 active; Potency, µM (top dose mostly 37.9 µM), for inactives: top-dose activity change, negative = inhibition, most hits filed as inhibitors; calls by dose curve; tested in HEK293 cells; also: potency is read from the fitted curve at half-maximal effect; nearly all actives have a fitted effect of over 50% in size
Active calls of the source: *; u = inconclusive; x = no result given; ! = not active in a repeat; [ ] = another dose, or the depositor's remark. % is scaled to controls: 0 for no effect and ±100 for the full control effect.

SMILES	Marburg entry inh	FMDV inh	HCMV antiviral	Lassa entry inh
Cc1ccc(C(C)C)c(OCc2ccc(C(=O)N/N=C/c3ccc(C(=O)O)cc3)cc2)c1	x	-23%	0	x
CSc1nnc2c(n1)C[C@H](c1ccccc1)[C@@H](C)[C@@H](C(=O)N1CCCC1)C2	14%[14.2 µM]	x	x	x
CCOP(=O)(OCC)C(CC)N1CCOCC1 (stereo unspecified)	21%[46.1 µM]	-10%	-25	22%
CC(=O)N1CCCc2cc(S(=O)(=O)N3CCCC(C(=O)NCc4ccc(C)cc4)C3)ccc21 (stereo unspecified)	x	u	-72*!	u
O=C1c2ccccc2C(Nc2cccc(C(F)(F)F)c2)N1Cc1ccco1 (stereo unspecified)	14µM*	u	-31	u
Nc1[nH]n2c(=O)c3c(nc2c1N=Nc1ccccc1)CCCC3	-6%[46.1 µM]	u	u	u
C=C(CN(C)C)C(=O)c1ccc(OC2OC(COC(C)=O)C(OC(C)=O)C(OC(C)=O)C2OC(C)=O)cc1 (stereo unspecified)	u	10µM*	6	u
O=C(CCCN1C(=O)/C(=C/c2ccccc2Cl)SC1=S)NNC(=O)c1cccnc1	x	u	-36	x
O=C(/C=C/c1ccc(Cl)cc1)c1cccnc1	u	-7%	-8	-2%
COc1ccc(N(Cc2cc(=O)[nH]c3ccccc23)C(=O)CCl)cc1	u	20µM*	-101*	u
CS(=O)(=O)Nc1cccc(C(=O)CC2(O)C(=O)Nc3ccccc32)c1 (stereo unspecified)	9%	-2%	-68*	8%
COc1cc(NC(=O)COC(=O)/C=C/c2ccccc2Cl)cc(OC)c1	15%	-23%	-103*	u
Cc1ccc(N(C)S(=O)(=O)c2cc(-c3cnc(C4CC4)o3)ccc2C)cc1	u	u	-18	u
COc1ccc(-c2cc(C3CCN(c4ccc(C(C)=O)cc4[N+](=O)[O-])CC3)[nH]n2)cc1	u	18µM*	-98*	u
O=[N+]([O-])c1cccc(/C=N/Nc2cc(N3CCOCC3)ncn2)c1	x	8%	-29	x
COC(=O)/C=C1/S/C(=N/NC(=O)c2ccccc2C)NC1=O	5%	-15%	-105*	19%
OC(CN1C2=NCCN2c2ccccc21)c1ccccc1 (stereo unspecified)	1%	-6%	-9	0%
O=C(CCCN1C(=O)/C(=C\c2cccs2)SC1=S)NNC(=O)c1ccncc1	-27%[46.1 µM]	11%	-61*	u
CCC1=Nc2cc(C(=O)NCCc3ccccc3)ccc2Sc2ccc(Cl)cc21	-14%[46.1 µM]	-2%	4	u
Cc1ccc(C(=O)Nc2cccc(C(=O)OCc3cc(=O)n4c5c(sc4n3)CCCC5)c2)cc1	x	-19%	-88*	26%[46.1 µM]
N#Cc1ccc(S(=O)(=O)N[C@H]2CC[C@@]34CCCN3C(=O)CCC[C@H]4[C@H]2Cc2ccccc2)cc1	x	x	-35	x
Clc1ccc(-c2cn(-c3ccc(Cl)cc3)c3[n+]2CCCCC3)cc1	u	u	u	21%
COCCCNC(=O)C[C@H]1C[C@H](C(=O)N2CCCCC2)[C@@]2(CCc3ccccc3)c3[nH]c4ccc(Cl)cc4c3CCN2C1=O	0%	40µM*	-5	x
O=C(OCc1cccc(Cl)c1)c1cc(S(=O)(=O)N2CCCCC2)ccc1N1CCOCC1	11µM*	-27%	-35	u
CCC(C)Oc1cc(-c2ccnc(Nc3cccc(Cl)c3)n2)ccn1 (stereo unspecified)	x	-2%	-86*	x
SMILES	Marburg entry inh	FMDV inh	HCMV antiviral	Lassa entry inh
O=C(CN1CCCC1)Nc1ccc(NC(=O)Nc2ccccc2Cl)cc1	23%	49%	53	28%
COc1cc2c3c(c1)c(C1=NC(=S)NC1=O)c(O)n3C(C)(C)C=C2C	-18%	7%	9	1%
COc1ccc(OC)c(CN2CCCC(n3cc(C(=O)N4CCCCC4)nn3)C2)c1 (stereo unspecified)	x	-4%	x	x
CNS(=O)(=O)c1cc(-c2nn3c(C)nnc3c3ccccc23)ccc1C	x	38%	-62*	-16%[46.1 µM]
Cc1cc(=O)oc2cc(OCc3cn(CC(=O)c4ccc(O)cc4)nn3)ccc12	x	x	x	2%[46.1 µM]
CCOC(=O)c1c(-c2ccccc2)oc2ccc(OCc3ccccc3Br)cc12	x	-18%	19	5%[46.1 µM]
Cc1cccc(COc2ccc(/C(O)=C3\C(=O)C(=O)N(CCN(C)C)[C@H]3c3ccncc3)cc2)c1	8%	x	x	x
COc1ccc(NC(=O)Cc2c(SC)c3ccccc3n2Cc2ccccc2)cc1	u	-22%	-87*	-25%
O=C(Cn1c(=O)nc(-c2ccccc2F)c2cc(Cl)ccc21)NCCCc1ccccc1	u	-27%	0	u
CC(=O)Nc1cccc(C(=O)/C=C/c2ccc[nH]2)c1	x	57%	28	x
Cc1ccc(F)c(C(=O)N2CC3ON=C(c4c(F)cccc4Cl)C3C2)c1F (stereo unspecified)	x	x	4	x
COc1cc(CNCc2cc3cc(C)ccc3nc2-c2ccc(F)cc2)cc(OC)c1OC	x	8%	x	x
CCN(CC)CCNC(=O)C(=O)NCC(c1ccc2c(c1)OCO2)N1CCOCC1 (stereo unspecified)	x	1%	u	18%[46.1 µM]
CC(=O)c1ccc(OCc2cc(C(=O)N3CC[C@@H]4CCCC[C@H]4C3)no2)cc1	u	-8%	42	u
CCn1cnc2cc(NCc3nc4ccccc4n3Cc3ccccc3)ccc21	u	-25%	-34	10µM*
O=[N+]([O-])c1nccn1CCCCCCCCCCCN1CCOCC1	x	0%	-35	x
COc1cccc(Nc2sc(C(=O)c3ccc(F)cc3)c(N)c2C(=O)NCc2ccc(C)cc2)c1	x	14µM*	-62*	u
CCN1/C(=C\C(=S)Nc2ccccc2)Sc2ccccc21	u	-5%	-61*	u
CCOC(=O)C(CC)n1nc(C)c2c(C)n(-c3ccc(C)cc3)nc2c1=O (stereo unspecified)	2%[46.1 µM]	-20%	u	9%[46.1 µM]
c1cncc(-c2nnc(-c3cccnc3)nn2)c1	u	u	5	u
N#CC(C#N)=C1c2cc(S(N)(=O)=O)ccc2-c2ccc(S(N)(=O)=O)cc21	x	25µM*	3	x
COc1cccc(-c2cc3c(c(OC)c2)OCCN(Cc2ccccc2O)C3)n1	x	-15%	x	x
COc1cc(CN(C2CCCCC2C)S(=O)(=O)c2ccc(S(=O)(=O)NC3CC3)cc2)cc(OC)c1OC (stereo unspecified)	10µM*	-29%	-20	u
CN1CCN(CCCN2c3ccccc3Sc3ccc(Cl)cc32)CC1	10µM*	u	-29	9.2µM*
CCN1/C(=C/c2ccc3cc(C)ccc3[n+]2CC)Sc2ccc3sccc3c21	x	35µM*	x	x
C[C@@H](CN(C)C[C@H]1C(=O)O[C@@H]2C[C@@]3(C)CCC[C@]4(CO4)C3CC21)[C@H](O)c1ccccc1 (stereo partly specified)	x	-8%	x	x
CCc1ccc(-n2c(SCc3ccccc3F)nc3[nH]ncc3c2=O)cc1	x	u	-23	u
O=S(=O)(c1ccc2c(c1)OCCO2)N1CCN(c2ncnc3sccc23)CC1	u	u	-91*	u
COc1ncccc1C(=O)N1CCOc2ccc(C(O)C(c3ccccc3)c3ccccc3)cc2C1 (stereo unspecified)	x	5%	x	x
NC(=O)Cn1cc(C(=O)COc2ccccc2)c2ccccc21	x	x	-11	x
